Data from PMC9911399, “Two distinct binding modes provide the RNA-binding protein RbFox with extraordinary sequence specificity”.
Numbering of substitutions follows the chain as printed; changes in the protein carry UniProt numbers. The full ranking holds about 16,000 sequences; the median of “ka relative to ugcaugu” is about 0.0091, and the highest 2% start at about 0.032. The list comes from a sample in which the highest values are over-represented; it also holds similar and randomly drawn sequences.

T1: RBFOX1 RRM (Homo sapiens, UniProt Q9NWB1 109-208)
T1 sequence: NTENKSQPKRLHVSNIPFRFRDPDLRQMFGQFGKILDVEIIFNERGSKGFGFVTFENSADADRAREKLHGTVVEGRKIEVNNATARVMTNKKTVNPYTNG

B1: CGUUCGA (DNA:RNA)
RNA: GGGAGACCGGAAUUCAGAUUGUCCCGUUCGAUUAAAUCCCGUCGUAGCCACCA
DNA 1: CAATCTGAATTCCGGTCTCCC
DNA 2: TGGTGGCTACGACGGGATT
B2: AUUUAUA (DNA:RNA)
RNA: B1 RNA with C25A, G26U, C29A, G30U
DNA 1: CAATCTGAATTCCGGTCTCCC
DNA 2: TGGTGGCTACGACGGGATT
B3: AGUACGU (DNA:RNA)
RNA: B1 RNA with C25A, U28A, A31U
DNA 1: CAATCTGAATTCCGGTCTCCC
DNA 2: TGGTGGCTACGACGGGATT
B4: GUUGUCC (DNA:RNA)
RNA: B1 RNA with C25G, G26U, U28G, C29U, G30C, A31C
DNA 1: CAATCTGAATTCCGGTCTCCC
DNA 2: TGGTGGCTACGACGGGATT
B5: UGGGCAG (DNA:RNA)
RNA: B1 RNA with C25U, U27G, U28G, G30A, A31G
DNA 1: CAATCTGAATTCCGGTCTCCC
DNA 2: TGGTGGCTACGACGGGATT
B6: CUGGCAG (DNA:RNA)
RNA: B1 RNA with G26U, U27G, U28G, G30A, A31G
DNA 1: CAATCTGAATTCCGGTCTCCC
DNA 2: TGGTGGCTACGACGGGATT
B7: CUGGCAC (DNA:RNA)
RNA: B1 RNA with G26U, U27G, U28G, G30A, A31C
DNA 1: CAATCTGAATTCCGGTCTCCC
DNA 2: TGGTGGCTACGACGGGATT
B8: UGGCACU (DNA:RNA)
RNA: B1 RNA with C25U, U27G, U28C, C29A, G30C, A31U
DNA 1: CAATCTGAATTCCGGTCTCCC
DNA 2: TGGTGGCTACGACGGGATT
B9: UGGGCAC (DNA:RNA)
RNA: B1 RNA with C25U, U27G, U28G, G30A, A31C
DNA 1: CAATCTGAATTCCGGTCTCCC
DNA 2: TGGTGGCTACGACGGGATT
B10: UGGCAGU (DNA:RNA)
RNA: B1 RNA with C25U, U27G, U28C, C29A, A31U
DNA 1: CAATCTGAATTCCGGTCTCCC
DNA 2: TGGTGGCTACGACGGGATT
B11: CCGCAGU (DNA:RNA)
RNA: B1 RNA with G26C, U27G, U28C, C29A, A31U
DNA 1: CAATCTGAATTCCGGTCTCCC
DNA 2: TGGTGGCTACGACGGGATT
B12: AACCGUA (DNA:RNA)
RNA: B1 RNA with C25A, G26A, U27C, U28C, C29G, G30U
DNA 1: CAATCTGAATTCCGGTCTCCC
DNA 2: TGGTGGCTACGACGGGATT
B13: CGCCCCG (DNA:RNA)
RNA: B1 RNA with U27C, U28C, G30C, A31G
DNA 1: CAATCTGAATTCCGGTCTCCC
DNA 2: TGGTGGCTACGACGGGATT
B14: UUGCACU (DNA:RNA)
RNA: GGGAGACCGGAAUUCAGAUUGUCCUUGCACUUUAAAUCCCGUCGUAGCCACCA
DNA 1: CAATCTGAATTCCGGTCTCCC
DNA 2: TGGTGGCTACGACGGGATT
B15: GGGAUAU (DNA:RNA)
RNA: B14 RNA with U25G, U26G, C28A, A29U, C30A
DNA 1: CAATCTGAATTCCGGTCTCCC
DNA 2: TGGTGGCTACGACGGGATT
B16: UAAGUGG (DNA:RNA)
RNA: B1 RNA with C25U, G26A, U27A, U28G, C29U, A31G
DNA 1: CAATCTGAATTCCGGTCTCCC
DNA 2: TGGTGGCTACGACGGGATT
B17: GUUAAGA (DNA:RNA)
RNA: B1 RNA with C25G, G26U, U28A, C29A
DNA 1: CAATCTGAATTCCGGTCTCCC
DNA 2: TGGTGGCTACGACGGGATT
B18: UGGUCUU (DNA:RNA)
RNA: B1 RNA with C25U, U27G, G30U, A31U
DNA 1: CAATCTGAATTCCGGTCTCCC
DNA 2: TGGTGGCTACGACGGGATT
B19: CUGGGUC (DNA:RNA)
RNA: B14 RNA with U25C, C28G, A29G, C30U, U31C
DNA 1: CAATCTGAATTCCGGTCTCCC
DNA 2: TGGTGGCTACGACGGGATT
B20: GUGGGUC (DNA:RNA)
RNA: B14 RNA with U25G, C28G, A29G, C30U, U31C
DNA 1: CAATCTGAATTCCGGTCTCCC
DNA 2: TGGTGGCTACGACGGGATT
B21: UGGGGUC (DNA:RNA)
RNA: B14 RNA with U26G, C28G, A29G, C30U, U31C
DNA 1: CAATCTGAATTCCGGTCTCCC
DNA 2: TGGTGGCTACGACGGGATT
B22: UGGGUCU (DNA:RNA)
RNA: B14 RNA with U26G, C28G, A29U
DNA 1: CAATCTGAATTCCGGTCTCCC
DNA 2: TGGTGGCTACGACGGGATT
B23: CUGGUCU (DNA:RNA)
RNA: B14 RNA with U25C, C28G, A29U
DNA 1: CAATCTGAATTCCGGTCTCCC
DNA 2: TGGTGGCTACGACGGGATT

molecular target: T1, RBFOX1 RRM; assay: EMSA; HiTS-Eq, 1 nM pool, 10 min; buffer printed only for the single-RNA assays: 10 mM Tris pH 7.5, 150 mM NaCl, 3.4 mM EDTA, 0.001% NP-40, 30 C; details: tags: His6 N-terminal (pET28a); label: 5' 32P
Summary of the method: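 A pool of RNA with 7 randomized nucleotides, 5′-radiolabelled and with DNA-annealed flanks, was equilibrated at 1 nM for 10 min in 50 µL with purified RbFox RRM, wild type or mutant, across increasing protein concentrations. Free RNA was separated by 8% native PAGE, excised, reverse-transcribed, barcoded by PCR and sequenced. Relative association constants were obtained from read-count changes of each RNA species versus the control reaction and normalised to the cognate motif.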

Binder | binding signal
B1 | 0.0138 KA relative to UGCAUGU
B2 | 0.00157 KA relative to UGCAUGU
B3 | 0.00915 KA relative to UGCAUGU
B4 | 0.0202 KA relative to UGCAUGU
B5 | 0.0337 KA relative to UGCAUGU
B6 | 0.0227 KA relative to UGCAUGU
B7 | 0.0183 KA relative to UGCAUGU
B8 | 0.0174 KA relative to UGCAUGU
B9 | 0.0337 KA relative to UGCAUGU
B10 | 0.0192 KA relative to UGCAUGU
B11 | 0.00716 KA relative to UGCAUGU
B12 | 0.00191 KA relative to UGCAUGU
B13 | 0.007 KA relative to UGCAUGU
B14 | 0.021 KA relative to UGCAUGU
B15 | 0.0263 KA relative to UGCAUGU
B16 | 0.00934 KA relative to UGCAUGU
B17 | 0.012 KA relative to UGCAUGU
B18 | 0.0179 KA relative to UGCAUGU
B19 | 0.0291 KA relative to UGCAUGU
B20 | 0.0192 KA relative to UGCAUGU
B21 | 0.0387 KA relative to UGCAUGU
B22 | 0.0375 KA relative to UGCAUGU
B23 | 0.0225 KA relative to UGCAUGU
